Experimental data taken from PubChem BioAssay (EPA / NIEHS).
“And” between values parts separate entries of the source, which are not always exact repeats. Identical values can stand only once. Results filed as inconclusive are left out. The source made the active and inactive calls. How the source made its calls: active means hit-call score of the fitted dose curve at least 0.9, where 1 is the maximum; inconclusive means response in the unintended direction; inactive means score below 0.9.

System: not listed separately
Test: TOX21_p53_BLA_p2_viability: Viability Assessment in the Tox21 HCT-116 p53 Agonism Beta-lactamase Assay, Phase 2 (AID 2283591);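 further: compound exposure lasted 16 h at 37 °C; actives lower the ATP signal meaning cytotoxicity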
Method in brief: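 Cytotoxicity readout: CellTiter-Glo ATP luminescence, 30 min at room temperature, after the beta-lactamase read. Cells were HCT116 exposed 16 h at 37C to compounds pin-transferred at 217-fold dilution from DMSO stocks.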

Row | Structure (SMILES) | outcome | AC50
1 | C/C=C(\C)C(=O)OCCc1ccccc1 | inactive | 
2 | C#CC(C)(O)CC(C)C (stereo not drawn) | inactive | 
3 | C=C(CC(=O)O)C(=O)O | inactive | 
4 | Brc1ccc(Br)c(Br)c1 | inactive | 
5 | Cc1cc(C)nc(NS(=O)(=O)c2ccc(N)cc2)n1 | inactive | 
6 | Cc1[nH]c(=O)c(C#N)cc1-c1ccncc1 | inactive | 
7 | IC(I)I | inactive | 
8 | COc1ccc(CCN2CCC(Nc3nc4ccccc4n3Cc3ccc(F)cc3)CC2)cc1 |  | 15.2 µM (active) and 38.9 µM (active)
9 | CC1C2CC(CC2C2CCCC(O)C2)C1(C)C (stereo not drawn) | inactive | 
10 | CCCCC(CC)COC(=O)c1ccc(O)cc1 (stereo not drawn) |  | 41.9 µM (active) and 67.8 µM (active)
11 | CC(C)=CCCC(C)CCOC=O (stereo not drawn) | inactive | 
12 | COC(=O)C=C(C)CCC=C(C)C | inactive | 
13 | CC1(C)C2=CCCC(C)(C)[C@]23CC[C@H]1C3 | inactive | 
14 | CCOC(=O)COC(=O)c1cc(Oc2ccc(C(F)(F)F)cc2Cl)ccc1[N+](=O)[O-] | inactive | 
15 | CCOC(=O)C1OC1c1ccccc1 (stereo not drawn) | inactive | 
16 | CCOC(=O)c1ccc(N)cc1 | inactive | 
17 | O=c1[nH]c(=O)c2cn[nH]c2[nH]1 | inactive | 
18 | CCCCCC(C=O)=Cc1ccccc1 | inactive | 
19 | CC(Oc1cc(Cl)ccc1Cl)C(=O)O (stereo not drawn) | inactive | 

Row | Structure (SMILES) | outcome | AC50
20 | O=C1c2ccccc2C(=O)c2c(O)ccc(O)c21 | inactive | 
21 | O=[N+]([O-])c1ccc(O)cc1C(F)(F)F | inactive | 
22 | COc1ccc(CCC(C)=O)cc1 | inactive | 
23 | CC(C)(C)CC(C)(C)c1ccc(OCCOCC[N+](C)(C)Cc2ccccc2)cc1 |  | 37.1 µM (active) and 32.8 µM (active)
24 | CCCC1O[C@@H]2C[C@H]3[C@@H]4CCC5=CC(=O)C=C[C@]5(C)[C@H]4[C@@H](O)C[C@]3(C)[C@]2(C(=O)CO)O1 (stereo partly drawn) | inactive | 
25 | OCCOCCN1CCN(C2=Nc3ccccc3Sc3ccccc32)CC1 | inactive | 
26 | CCOc1ccc(NC(=O)CC(C)O)cc1 (stereo not drawn) | inactive | 
27 | CCCCCCCCc1ccc(S(=O)(=O)O)cc1 | inactive | 
28 | CCC1(c2ccccc2)C(=O)NCNC1=O | inactive | 
29 | CCCCCCCCCC(C)C=O (stereo not drawn) | inactive | 
30 | CC(=O)CC(=O)Nc1ccc(C)cc1C | inactive | 
31 | C=C(C#N)C(=O)OCC | inactive | 
32 | CC(=O)O[C@@H]1CC2CCC1(C)C2(C)C (stereo partly drawn) | inactive | 
33 | CCOC(=O)CCc1ccccc1 | inactive | 
34 | Nc1ccc2c(O)cc(S(=O)(=O)O)cc2c1 | inactive | 
35 | CCCOCCO | inactive | 
36 | CC(CN=Cc1ccccc1O)N=Cc1ccccc1O (stereo not drawn) | inactive | 
37 | OCCCCC(O)CO (stereo not drawn) | inactive | 
38 | C=C(C)C(=O)OCC(CC)(COC(=O)C(=C)C)COC(=O)C(=C)C | inactive | 

Molecular target: Cellular tumor antigen p53 (Homo sapiens) (UniProt P04637)
Sequence (P04637 whole entry, looked up): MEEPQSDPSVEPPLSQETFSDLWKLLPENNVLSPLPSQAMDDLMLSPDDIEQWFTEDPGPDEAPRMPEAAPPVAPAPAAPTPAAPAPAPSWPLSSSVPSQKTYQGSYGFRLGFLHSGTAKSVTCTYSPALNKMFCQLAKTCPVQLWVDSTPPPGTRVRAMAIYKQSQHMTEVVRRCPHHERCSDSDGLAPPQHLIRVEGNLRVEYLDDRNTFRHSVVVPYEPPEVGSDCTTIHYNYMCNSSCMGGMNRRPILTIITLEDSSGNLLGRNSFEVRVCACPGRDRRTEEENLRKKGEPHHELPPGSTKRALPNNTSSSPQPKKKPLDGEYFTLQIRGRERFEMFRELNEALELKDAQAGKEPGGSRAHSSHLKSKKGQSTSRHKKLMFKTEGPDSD
Test: TOX21_p53_BLA_p2_ratio: Tox21 HCT-116 p53 Agonism Beta-lactamase Assay, Ratio, Phase 2 (AID 2283592)
Method in brief: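 Ratio endpoint: beta-lactamase cleavage of CCF4-AM, blue (460 nm) over green (530 nm). HCT116 reporter line; 16 h treatment, 37C; substrate 2 h RT.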

Row | Structure (SMILES) | outcome | AC50
39 | C/C=C(\C)C(=O)OCCc1ccccc1 | inactive | 
40 | C#CC(C)(O)CC(C)C (stereo not drawn) | inactive | 
41 | Brc1ccc(Br)c(Br)c1 | inactive | 
42 | Cc1[nH]c(=O)c(C#N)cc1-c1ccncc1 | inactive | 
43 | IC(I)I | inactive | 
44 | COc1ccc(CCN2CCC(Nc3nc4ccccc4n3Cc3ccc(F)cc3)CC2)cc1 |  | 31.1 µM (active) and 43.8 µM (active)
45 | CC1C2CC(CC2C2CCCC(O)C2)C1(C)C (stereo not drawn) | inactive | 
46 | CCCCC(CC)COC(=O)c1ccc(O)cc1 (stereo not drawn) |  | 76.7 µM (active) and 74.7 µM (active)
47 | CC(C)=CCCC(C)CCOC=O (stereo not drawn) | inactive | 
48 | COC(=O)C=C(C)CCC=C(C)C | inactive | 
49 | CC1(C)C2=CCCC(C)(C)[C@]23CC[C@H]1C3 | inactive | 
50 | CCOC(=O)COC(=O)c1cc(Oc2ccc(C(F)(F)F)cc2Cl)ccc1[N+](=O)[O-] | inactive | 
51 | CCOC(=O)C1OC1c1ccccc1 (stereo not drawn) | inactive | 
52 | CCOC(=O)c1ccc(N)cc1 | inactive | 
53 | CCCCCC(C=O)=Cc1ccccc1 | inactive | 
54 | CC(Oc1cc(Cl)ccc1Cl)C(=O)O (stereo not drawn) | inactive | 
55 | O=C1c2ccccc2C(=O)c2c(O)ccc(O)c21 | inactive | 
56 | O=[N+]([O-])c1ccc(O)cc1C(F)(F)F |  | 28.2 µM (active)

Row | Structure (SMILES) | outcome | AC50
57 | COc1ccc(CCC(C)=O)cc1 | inactive | 
58 | CC(C)(C)CC(C)(C)c1ccc(OCCOCC[N+](C)(C)Cc2ccccc2)cc1 |  | 56.2 µM (active) and 34.8 µM (active)
59 | CCCC1O[C@@H]2C[C@H]3[C@@H]4CCC5=CC(=O)C=C[C@]5(C)[C@H]4[C@@H](O)C[C@]3(C)[C@]2(C(=O)CO)O1 (stereo partly drawn) | inactive | 
60 | OCCOCCN1CCN(C2=Nc3ccccc3Sc3ccccc32)CC1 | inactive | 
61 | CCOc1ccc(NC(=O)CC(C)O)cc1 (stereo not drawn) | inactive | 
62 | CCCCCCCCc1ccc(S(=O)(=O)O)cc1 | inactive | 
63 | CCC1(c2ccccc2)C(=O)NCNC1=O | inactive | 
64 | CCCCCCCCCC(C)C=O (stereo not drawn) | inactive | 
65 | CC(=O)CC(=O)Nc1ccc(C)cc1C | inactive | 
66 | C=C(C#N)C(=O)OCC | inactive | 
67 | CC(=O)O[C@@H]1CC2CCC1(C)C2(C)C (stereo partly drawn) | inactive | 
68 | CCOC(=O)CCc1ccccc1 | inactive | 
69 | Nc1ccc2c(O)cc(S(=O)(=O)O)cc2c1 |  | 23.1 µM (active) and 18.3 µM (active)
70 | CCCOCCO | inactive | 
71 | CC(CN=Cc1ccccc1O)N=Cc1ccccc1O (stereo not drawn) | inactive | 
72 | OCCCCC(O)CO (stereo not drawn) | inactive | 
73 | C=C(C)C(=O)OCC(CC)(COC(=O)C(=C)C)COC(=O)C(=C)C | inactive | 
